This is part of a sample that, as a whole, favours compounds with a hit. Of some 83,000 tested, about 20% had one in any assay.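 Interpretation: 100, growth as untreated; towards 0, rising growth inhibition; 0, no net growth; 0 to -100, cell death. Compounds scoring below 10 were considered active.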 Unmarked numbers belong to inactive results. Active and inactive are the calls of the source.
Legend:
Assay in all cases: NCI-60 one-dose screen, 48 h (100 = growth as untreated, 0 = no growth, -100 = all killed)
Conditions in all cases: 10 µM unless noted
[1] = tested on: HCT-15 colon
[2] = tested on: HT29 colon
[3] = tested on: SNB-19 CNS
[4] = tested on: U251 CNS
[5] = tested on: PC-3 prostate
[6] = tested on: SK-MEL-5 melanoma
[7] = tested on: UACC-62 melanoma
[8] = tested on: LOX IMVI melanoma
[9] = tested on: SK-MEL-28 melanoma
[10] = tested on: SK-MEL-2 melanoma
[11] = tested on: SN12C renal
[12] = tested on: UO-31 renal
[13] = tested on: TK-10 renal
[14] = tested on: ACHN renal
[15] = tested on: CAKI-1 renal
[16] = tested on: A498 renal
[17] = tested on: CCRF-CEM leukemia
[18] = tested on: MOLT-4 leukemia
[19] = tested on: EKVX NSCLC

SMILES | growth [1] | growth [2] | growth [3] [%] | growth [4] | growth [5] | growth [6] | growth [7] | growth [8] | growth [9] | growth [10] | growth [11] [%] | growth [12] [%] | growth [13] [%] | growth [14] | growth [15] [%] | growth [16] | growth [17] | growth [18] | growth [19] [%]
COc1cc(-c2nn(-c3cccc(NC(=O)Nc4ccc(Cl)c(C(F)(F)F)c4)c3)cc2-c2ccncc2)ccc1Cl | 9.91% (active) | -0.5% (active) | 26.4 | -20.9% (active) | -19% (active) | -65.3% (active) | -43.8% (active) | 1.06% (active) | 8.8% (active) | -57.8% (active) | 12.6 | 11 | 12.6 | 9.33% (active) | 14.7 | -6.71% (active) | -8.04% (active) | -2.38% (active) | –
COc1ccc(-c2ccc(C)n2-c2ccc(-c3nc4ccccc4s3)cc2)cc1 | 96.5% | 92% | 91.9 | 90% | 91.6% | 102% | 86.1% | 88.3% | 113% | – | 86.6 | 86.6 | 119 | 90.9% | 76 | 65.7% | – | 81.8% | 78
COc1ccc(NC(=O)c2cc(OC)c(OC)c(OC)c2)cc1O | 35% | 10.7% | 52.1 | 40.4% | 25.9% | 22.8% | 30.8% | 43.3% | 56% | – | 43.4 | 66.8 | 88.9 | 57.6% | 46.8 | 46% | – | 64.4% | 97.1
COc1cc(Nc2ncccc2C(=O)NCc2cn(Cc3cccc(Oc4ccccc4)c3)nn2)cc(OC)c1 | 32.9% | 8.47% (active) | 59.9 | 34.7% | 57.2% | 19.5% | 32.7% | 43.6% | 67% | – | 42.9 | 49.8 | 70.4 | 53.6% | 36.9 | 24.2% | – | – | 46.2
COc1ccc(N2CCN(Cc3cc(C(=O)/C=C/c4c[nH]c5ccccc45)ccc3O)CC2)cc1 | 98.7% | 106% | 100 | 95% | 88.3% | 99.6% | 101% | 97.2% | 110% | 107% | 97.1 | – | 117 | 97.4% | 90.2 | 106% | 95.8% | 95% | –
COc1ccc(C2C=C(c3ccc(N)cc3)N=C3SC=CN32)cc1OC (stereo unspecified) | 101% | 103% | 102 | 98.5% | 91.4% | 103% | 112% | 105% | 113% | 108% | 105 | 82.2 | 98.1 | 99.9% | 101 | 108% | 97.7% | 90.6% | –
O=S(=O)(c1ccc(OCCO)cc1)c1ccc(OCCO)cc1 | 99% | 97.6% | 108 | 93.2% | 85% | 89.7% | 101% | 105% | 79% | – | 106 | 80.6 | 94.6 | 102% | 98.9 | 107% | -21.9% (active) | 83.2% | 108
COc1ccc(C(=O)c2cc(OC)c(OC)c(OC)c2OC)cc1O | 30.2% | 55.6% | 40.6 | 33.4% | 68.4% | 2.02% (active) | 40.3% | 38.7% | 45.6% | – | 40.5 | 56.5 | 95.9 | 54.5% | 55.4 | 67.7% | – | 44.2% | 93.8
CCN(CC)CCOC(=O)C(c1ccccc1)(c1ccccc1)C(C)C | 95.9% | 61.4% | 97.1 | 87.2% | 69% | 90.6% | 100% | 71.5% | 106% | – | 88.1 | – | 91.6 | 92.8% | 66.8 | 70.5% | 86.4% | 86.7% | 81.6
Cc1cc(C2=NNC(=O)Cc3cc4c(cc32)OCCO4)cc(C)c1N | 31.7% | 7.97% (active) | 48 | 36.6% | 49.1% | 10.2% | 44.1% | 39.7% | 42.3% | – | 43.6 | 40 | 60.6 | 48.7% | 40.4 | 24.2% | – | 52.2% | 59.6
O=C(/C=C/c1c[nH]c2ccccc12)c1ccc(O)c(CN2CCN(c3ccc(F)cc3)CC2)c1 | 93.5% | 99% | 94.1 | 93.7% | 84.7% | 100% | 101% | 96.1% | 107% | 105% | 93.4 | 59.4 | 116 | 92.1% | 95.4 | 98.5% | 93.2% | 99.4% | –
Cc1csc(NC(c2ccc(Br)cc2)c2c(C)nc3ccccn23)n1 (stereo unspecified) | 88.8% | 72.4% | 94.2 | 88.8% | 71.5% | 94.7% | 81.9% | 90.9% | 108% | 86.2% | 94.8 | 55.9 | 116 | 97.5% | 80.8 | 67.3% | 89.1% | 87.1% | –
COc1cccc(/C=C/C(=O)Nc2cc(OC)c3c(c2)OCO3)c1 | 101% | 92.1% | 96.7 | 91.3% | 97.8% | 94.1% | 92% | 95.8% | 114% | – | 93.8 | 101 | 98.4 | 102% | 93.7 | 69.5% | – | 89.5% | 92.4
COc1ccc(C(=O)N2NC(=O)/C(=C/c3cn(-c4ccccc4)nc3-c3ccccc3)N=C2c2ccccc2)cc1 | 98.2% | 99% | 88.6 | 91.2% | 95.3% | 105% | 93% | 99.2% | 105% | – | 95 | 93.7 | 103 | 106% | 95.6 | 77.6% | – | 85% | 96.1
O=C(NCc1cn(Cc2cccc(Oc3ccccc3)c2)nn1)c1cccnc1Nc1ccc(F)cc1 | 31.3% | 38.3% | 72.9 | 55.3% | 89.3% | 40.8% | 43% | 54.4% | 72.4% | – | 44.4 | 59.3 | 83.8 | 72.3% | 53.9 | 26.5% | – | – | 61.8
O=C(Nc1ccncc1)C(=O)c1cn(S(=O)(=O)c2ccc(Oc3ccccc3)cc2)c2ccccc12 | 88.6% | 101% | 98.6 | 94% | 85.7% | 98.2% | 79.1% | 91.3% | 110% | – | 84.9 | 62.3 | 102 | 86.3% | 57 | 34.7% | – | – | 42.3
COc1cc(/C=C/C(=O)/C=C/c2cc(OC)c3c(c2)OCO3)cc2c1OCO2 | 69.1% | 6.92% (active) | 80.3 | 45.1% | 83.7% | 80.9% | 75.1% | 54% | 119% | – | 85.4 | 88.1 | 136 | 102% | 92.6 | 117% | – | 91.2% | 95.9

Reference: PubChem BioAssay (NCI)
